Of roughly 7,900 targets only a part is listed; those with a hit were picked by preference. About 0.6% of all pairs of compound and target were hits.
Experiments:
Test in all cases: log2 fold change, soluble protein after heating vs DMSO (PISA); higher = thermal stabilisation; K562 cells, 10 uM, 30 min; active = over 0.2 and 3.5 SD of the protein, either way, in both replicates (recomputed)
[1] = compound: CC1=C(C=C(C=C1)NC(=O)C2=CC(=CC=C2)C(C)(C)C#N)NC3=CC4=C(C=C3)N=CN(C4=O)C
Outline: (§1)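 K562 cells at 2×10^6 cells/mL were treated for 30 min with 10 μM compound, and aliquots were heated for 3 min over 48°C-58°C before pooling. Extraction used PBS with 0.5% NP-40 at 4°C, and soluble protein was the supernatant after 21,000xg for 90 min, measured by TMTpro 16plex LC-MS/MS with channel sums equalised. Thermal stability values, relative to control samples and from duplicates, are log2 fold changes.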

[2] = compound: CC1=C(C=C(C=C1)NC(=O)C2=CC(=CC=C2)N(C)C)NC(=O)C3=CC=C(C=C3)O
Outline: as §1

[3] = compound: CC1=CC=C(C=C1)SC2=C3C=C(SC3=CN=C2)C(=O)N
Outline: as §1

[4] = compound: CC1=NC(=CC=C1)C2=C(N=C(N2)C(C)(C)C)C3=CC4=NC=CN=C4C=C3
Outline: as §1

Nexturastat A = compound: CCCCN(Cc1ccc(C(=O)NO)cc1)C(=O)Nc1ccccc1 [Nexturastat A]
Outline: as §1

vemurafenib = compound: CCCS(=O)(=O)Nc1ccc(F)c(C(=O)c2c[nH]c3ncc(-c4ccc(Cl)cc4)cc23)c1F [vemurafenib]
Outline: as §1

[5] = compound: CCCS(=O)(=O)Nc1ccc(F)c(C(=O)c2c[nH]c3ncc(Cl)cc23)c1F
Outline: as §1

[6] = compound: CCCc1cc(C)[nH]c(=O)c1CNC(=O)c1cc(-c2ccnc(N3CCN(C)CC3)c2)cc2c1cnn2C(C)C
Outline: as §1

givinostat = compound: CCN(CC)Cc1ccc2cc(COC(=O)Nc3ccc(C(=O)NO)cc3)ccc2c1 [givinostat]
Outline: as §1

barasertib = compound: CCN(CCCOc1ccc2c(Nc3cc(CC(=O)Nc4cccc(F)c4)[nH]n3)ncnc2c1)CCOP(=O)(O)O [barasertib]
Outline: as §1

Measured: log2 fold change

RNF220 (UniProt Q5VTB9)
Sequence of UniProt Q5VTB9 (Q5VTB9 whole entry, looked up): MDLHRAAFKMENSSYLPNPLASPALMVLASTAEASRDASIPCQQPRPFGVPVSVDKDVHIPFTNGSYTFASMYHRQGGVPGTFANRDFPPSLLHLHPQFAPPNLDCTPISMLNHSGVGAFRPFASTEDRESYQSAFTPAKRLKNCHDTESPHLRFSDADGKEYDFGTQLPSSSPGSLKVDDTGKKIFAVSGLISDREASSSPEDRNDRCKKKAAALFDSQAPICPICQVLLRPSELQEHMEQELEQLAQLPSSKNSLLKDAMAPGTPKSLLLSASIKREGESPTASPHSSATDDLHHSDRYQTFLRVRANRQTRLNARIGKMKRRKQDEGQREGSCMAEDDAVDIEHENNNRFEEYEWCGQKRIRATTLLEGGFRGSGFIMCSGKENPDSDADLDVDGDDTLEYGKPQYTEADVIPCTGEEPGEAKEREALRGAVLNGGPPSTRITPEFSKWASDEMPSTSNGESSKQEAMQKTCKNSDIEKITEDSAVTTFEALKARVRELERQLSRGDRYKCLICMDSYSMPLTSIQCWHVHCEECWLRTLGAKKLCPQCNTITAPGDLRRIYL
inactive: [1] -0.01 | [2] -0.086 | [3] 0.008 | [4] 0.047 | Nexturastat A 0.008 | vemurafenib -0.001 | [5] -0.001 | [6] -0.023 | givinostat 0.038 | barasertib 0.016

REL (UniProt Q04864)
Sequence of UniProt Q04864 (Q04864 whole entry, looked up): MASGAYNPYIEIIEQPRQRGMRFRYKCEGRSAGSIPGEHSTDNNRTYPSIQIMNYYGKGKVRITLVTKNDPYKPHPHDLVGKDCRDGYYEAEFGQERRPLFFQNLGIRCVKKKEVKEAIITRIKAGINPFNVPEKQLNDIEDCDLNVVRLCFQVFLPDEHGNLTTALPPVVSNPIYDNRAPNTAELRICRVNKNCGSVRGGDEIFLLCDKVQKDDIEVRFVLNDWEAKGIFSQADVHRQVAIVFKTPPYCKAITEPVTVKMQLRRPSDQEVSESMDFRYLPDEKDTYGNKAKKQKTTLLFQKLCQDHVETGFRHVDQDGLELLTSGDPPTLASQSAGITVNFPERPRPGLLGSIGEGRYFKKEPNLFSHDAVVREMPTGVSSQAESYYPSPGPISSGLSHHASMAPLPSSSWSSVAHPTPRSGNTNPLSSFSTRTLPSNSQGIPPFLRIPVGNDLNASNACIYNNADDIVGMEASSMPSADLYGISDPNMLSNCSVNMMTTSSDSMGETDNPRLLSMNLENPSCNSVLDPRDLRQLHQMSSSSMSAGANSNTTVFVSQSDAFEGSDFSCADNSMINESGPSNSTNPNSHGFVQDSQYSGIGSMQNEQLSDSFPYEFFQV
inactive: [1] 0.001 | [2] -0.044 | [3] 0.033 | [4] -0.004 | Nexturastat A -0.053 | vemurafenib 0.044 | [5] 0.077 | [6] -0.022 | givinostat 0.101 | barasertib 0.079

SEC24A (UniProt O95486)
Sequence of UniProt O95486 (O95486 whole entry, looked up): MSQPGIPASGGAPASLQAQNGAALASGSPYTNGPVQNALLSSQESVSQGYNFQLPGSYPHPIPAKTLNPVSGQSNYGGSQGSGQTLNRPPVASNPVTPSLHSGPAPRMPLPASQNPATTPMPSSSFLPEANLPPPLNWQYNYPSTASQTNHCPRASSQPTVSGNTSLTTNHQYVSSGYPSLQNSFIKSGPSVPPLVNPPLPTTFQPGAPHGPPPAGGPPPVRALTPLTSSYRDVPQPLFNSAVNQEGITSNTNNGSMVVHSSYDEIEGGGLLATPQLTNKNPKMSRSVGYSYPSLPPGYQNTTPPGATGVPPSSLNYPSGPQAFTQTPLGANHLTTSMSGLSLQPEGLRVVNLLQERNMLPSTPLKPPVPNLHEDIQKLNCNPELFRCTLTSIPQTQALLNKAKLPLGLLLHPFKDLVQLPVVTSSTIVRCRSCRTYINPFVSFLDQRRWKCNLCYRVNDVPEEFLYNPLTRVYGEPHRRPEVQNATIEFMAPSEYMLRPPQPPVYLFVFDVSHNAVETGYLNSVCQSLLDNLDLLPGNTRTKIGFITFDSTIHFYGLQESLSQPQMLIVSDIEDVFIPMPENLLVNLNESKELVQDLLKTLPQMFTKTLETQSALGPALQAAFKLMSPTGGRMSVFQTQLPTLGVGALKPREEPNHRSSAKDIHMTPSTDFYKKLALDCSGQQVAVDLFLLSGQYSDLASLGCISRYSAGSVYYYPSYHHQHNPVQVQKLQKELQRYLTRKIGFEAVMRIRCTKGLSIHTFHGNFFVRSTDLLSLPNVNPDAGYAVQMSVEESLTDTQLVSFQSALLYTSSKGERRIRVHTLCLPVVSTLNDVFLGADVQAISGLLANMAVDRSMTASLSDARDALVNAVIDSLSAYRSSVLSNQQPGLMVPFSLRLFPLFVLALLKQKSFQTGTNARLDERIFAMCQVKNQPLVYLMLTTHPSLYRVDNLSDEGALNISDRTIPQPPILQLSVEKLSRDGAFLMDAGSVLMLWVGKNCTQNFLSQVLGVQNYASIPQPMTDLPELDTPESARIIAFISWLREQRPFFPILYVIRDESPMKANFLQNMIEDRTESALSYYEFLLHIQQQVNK
inactive: [1] 0.025 | [2] -0.089 | [3] 0 | [4] 0.012 | Nexturastat A -0.04 | vemurafenib 0.023 | [5] 0.051 | [6] 0.08 | givinostat 0.072 | barasertib 0.006

RRAS2 isoform 4 (UniProt P62070)
Sequence of UniProt P62070 (P62070 whole entry, looked up): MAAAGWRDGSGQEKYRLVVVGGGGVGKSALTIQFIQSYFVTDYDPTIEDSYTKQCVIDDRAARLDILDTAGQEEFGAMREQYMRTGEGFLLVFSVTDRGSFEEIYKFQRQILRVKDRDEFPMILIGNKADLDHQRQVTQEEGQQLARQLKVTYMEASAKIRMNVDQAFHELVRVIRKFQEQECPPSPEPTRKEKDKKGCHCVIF
inactive: [1] -0.016 | [2] -0.02 | [3] -0.009 | [4] -0.021 | Nexturastat A -0.015 | vemurafenib 0.011 | [5] -0.037 | [6] -0.034 | givinostat -0.017 | barasertib -0.049

ROCK2 (UniProt O75116)
Sequence of UniProt O75116 (O75116 whole entry, looked up): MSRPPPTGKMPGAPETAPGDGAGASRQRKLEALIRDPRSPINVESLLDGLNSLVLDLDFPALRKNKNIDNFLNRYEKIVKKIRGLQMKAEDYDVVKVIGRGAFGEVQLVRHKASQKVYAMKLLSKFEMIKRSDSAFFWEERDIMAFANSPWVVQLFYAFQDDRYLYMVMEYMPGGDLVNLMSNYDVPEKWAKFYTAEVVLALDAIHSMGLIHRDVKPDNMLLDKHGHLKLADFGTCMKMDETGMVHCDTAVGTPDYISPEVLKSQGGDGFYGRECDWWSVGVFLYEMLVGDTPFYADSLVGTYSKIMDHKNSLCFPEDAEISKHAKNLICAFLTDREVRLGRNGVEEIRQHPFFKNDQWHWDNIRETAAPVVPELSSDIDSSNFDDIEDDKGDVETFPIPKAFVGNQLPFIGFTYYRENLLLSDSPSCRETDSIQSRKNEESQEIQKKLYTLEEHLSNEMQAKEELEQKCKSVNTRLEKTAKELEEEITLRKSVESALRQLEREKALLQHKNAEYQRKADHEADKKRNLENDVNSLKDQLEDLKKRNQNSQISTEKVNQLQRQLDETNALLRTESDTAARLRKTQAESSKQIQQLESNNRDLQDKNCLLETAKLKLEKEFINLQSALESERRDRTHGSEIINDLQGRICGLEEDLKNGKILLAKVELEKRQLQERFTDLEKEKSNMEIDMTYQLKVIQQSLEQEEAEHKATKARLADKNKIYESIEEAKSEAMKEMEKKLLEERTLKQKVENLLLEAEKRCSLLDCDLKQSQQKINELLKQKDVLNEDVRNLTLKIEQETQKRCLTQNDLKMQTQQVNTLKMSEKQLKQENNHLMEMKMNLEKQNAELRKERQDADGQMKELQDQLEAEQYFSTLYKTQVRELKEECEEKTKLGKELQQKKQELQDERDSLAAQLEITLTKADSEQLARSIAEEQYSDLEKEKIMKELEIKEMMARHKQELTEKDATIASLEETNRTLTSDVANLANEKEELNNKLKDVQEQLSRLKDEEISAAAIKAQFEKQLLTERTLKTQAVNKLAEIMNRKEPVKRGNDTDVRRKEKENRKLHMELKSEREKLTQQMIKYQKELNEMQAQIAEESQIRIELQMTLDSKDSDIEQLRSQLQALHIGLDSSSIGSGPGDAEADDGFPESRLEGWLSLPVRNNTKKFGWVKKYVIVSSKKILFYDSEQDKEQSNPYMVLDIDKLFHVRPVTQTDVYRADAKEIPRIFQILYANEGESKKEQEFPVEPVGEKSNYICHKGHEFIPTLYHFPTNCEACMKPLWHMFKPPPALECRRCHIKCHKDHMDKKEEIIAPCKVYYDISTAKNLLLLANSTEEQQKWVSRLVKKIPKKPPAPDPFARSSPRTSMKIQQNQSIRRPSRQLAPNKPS
inactive: [1] 0.009 | [2] -0.044 | [3] -0.037 | [4] 0.02 | Nexturastat A -0.004 | vemurafenib 0.034 | [5] -0.005 | [6] -0.06 | givinostat 0.055 | barasertib 0.027

SGPL1 (UniProt O95470)
inactive: [1] -0.036 | [2] -0.056 | [3] 0.014 | [4] -0.054 | Nexturastat A 0.031 | vemurafenib 0.033 | [5] -0.036 | [6] 0.074 | givinostat -0.035 | barasertib 0.051

RB1CC1 (UniProt Q8TDY2)
inactive: [1] -0.061 | [2] -0.005 | [3] 0.025 | [4] -0.031 | Nexturastat A 0.161 | vemurafenib -0.022 | [5] -0.034 | [6] 0.147 | givinostat 0.102 | barasertib -0.008

RHOXF2 (UniProt Q9BQY4)
Sequence of UniProt Q9BQY4 (Q9BQY4 whole entry, looked up): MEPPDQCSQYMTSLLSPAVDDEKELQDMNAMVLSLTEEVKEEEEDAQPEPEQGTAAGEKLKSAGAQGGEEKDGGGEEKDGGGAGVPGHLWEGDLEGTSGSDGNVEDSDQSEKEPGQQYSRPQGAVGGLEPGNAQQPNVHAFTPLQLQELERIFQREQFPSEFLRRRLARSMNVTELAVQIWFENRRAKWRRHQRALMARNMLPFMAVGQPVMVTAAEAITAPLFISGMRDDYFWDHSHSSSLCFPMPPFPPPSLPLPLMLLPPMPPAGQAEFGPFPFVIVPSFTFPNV
inactive: [1] -0.03 | [2] 0.034 | [3] -0.037 | [4] 0.021 | Nexturastat A 0.083 | vemurafenib -0.015 | [5] 0.012 | [6] -0.024 | givinostat 0.05 | barasertib 0.033

SAFB2 (UniProt Q14151)
inactive: [1] 0.011 | [2] 0.068 | [3] -0.024 | [4] 0.011 | Nexturastat A 0.203 | vemurafenib -0.048 | [5] -0.038 | [6] 0.097 | givinostat -0.011 | barasertib -0.029

RBM4 (UniProt Q9BWF3)
Sequence of UniProt Q9BWF3 (Q9BWF3 whole entry, looked up): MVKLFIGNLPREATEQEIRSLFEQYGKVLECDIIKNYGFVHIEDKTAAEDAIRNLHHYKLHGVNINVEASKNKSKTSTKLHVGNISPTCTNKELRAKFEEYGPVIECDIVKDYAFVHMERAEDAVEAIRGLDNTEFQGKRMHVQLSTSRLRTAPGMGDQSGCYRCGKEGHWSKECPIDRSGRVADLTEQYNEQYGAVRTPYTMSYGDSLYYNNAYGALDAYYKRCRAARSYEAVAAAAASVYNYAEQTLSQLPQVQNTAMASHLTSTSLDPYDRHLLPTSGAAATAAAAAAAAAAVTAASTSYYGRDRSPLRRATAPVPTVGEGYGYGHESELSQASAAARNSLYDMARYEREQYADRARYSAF
inactive: [1] -0.041 | [2] -0.033 | [3] -0.061 | [4] -0.034 | Nexturastat A 0.081 | vemurafenib 0.01 | [5] 0.052 | [6] 0.003 | givinostat 0.071 | barasertib 0.018

RPS15 (UniProt P62841)
inactive: [1] -0.014 | [2] 0.038 | [3] -0.146 | [4] 0.005 | Nexturastat A 0.285 | vemurafenib -0.117 | [5] -0.175 | [6] 0.1 | givinostat -0.041 | barasertib -0.125

RBM26 isoform 2 (UniProt Q5T8P6)
inactive: [1] 0.122 | [2] -0.088 | [3] 0.033 | [4] 0.116 | Nexturastat A -0.184 | vemurafenib 0.143 | [5] 0.09 | [6] -0.014 | givinostat 0.097 | barasertib 0.079

SCCPDH (UniProt Q8NBX0)
Sequence of UniProt Q8NBX0 (Q8NBX0 whole entry, looked up): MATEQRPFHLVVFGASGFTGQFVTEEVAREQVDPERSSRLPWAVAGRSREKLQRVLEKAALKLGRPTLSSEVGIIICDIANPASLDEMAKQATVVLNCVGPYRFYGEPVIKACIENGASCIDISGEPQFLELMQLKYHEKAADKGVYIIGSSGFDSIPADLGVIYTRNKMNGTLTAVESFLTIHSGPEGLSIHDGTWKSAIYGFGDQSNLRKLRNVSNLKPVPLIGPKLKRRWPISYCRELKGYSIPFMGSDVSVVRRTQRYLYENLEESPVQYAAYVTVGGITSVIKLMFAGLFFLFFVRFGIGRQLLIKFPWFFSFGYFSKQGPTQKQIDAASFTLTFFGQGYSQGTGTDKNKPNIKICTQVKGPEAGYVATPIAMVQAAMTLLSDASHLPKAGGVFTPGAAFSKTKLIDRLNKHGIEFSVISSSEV
inactive: [1] 0.147 | [2] -0.092 | [3] 0.074 | [4] 0.037 | Nexturastat A -0.232 | vemurafenib -0.016 | [5] -0.123 | [6] 0.016 | givinostat 0.183 | barasertib 0.046

RPS13 (UniProt P62277)
inactive: [1] 0.006 | [2] 0.022 | [3] -0.044 | [4] -0.057 | Nexturastat A 0.119 | vemurafenib -0.144 | [5] -0.09 | [6] 0.091 | givinostat 0.045 | barasertib -0.101

From the supplement of paper PMC10849652
